“And” between values parts separate entries of the source, which are not always exact repeats. Identical values can stand only once. Screen size: about 5,500 compounds; about 2,000 (36%) were called active. About 18% were inconclusive and are not listed. Cut-off read from the data, not from the text of the source: active = normalized growth mostly below about 0.91 (no sharp cut-off); inconclusive = no clear call, values can overlap the other calls; inactive = mostly above about 0.92. This is one part of the list.
Assay: chemical genetic growth profiling, strain panel (AID 1159580);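 note: tested at 20 µM; growth read once vehicle control cultures reached saturation at 30 °C; 1 = growth at the plate median or of vehicle wells; lower values mean less growth of the strain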
Conditions: S. cerevisiae deletion strains, growth OD

Measured: normalized growth

C1CCN2C[C@@H]3C[C@H](CN4CCCC[C@@H]34)[C@H]2C1
inactive: locus YAL013W, strain DEP1, hits give low values 1.04 | locus YAL021C, strain ccr4, hits give low values 0.995 | locus YAL026C, strain drs2, hits give low values 1.02 | locus YAL030W, strain snc1, hits give low values 1.01 | locus YBL061C, strain skt5, hits give low values 0.999 | locus YBR009C, strain hhf1, hits give low values 1 | locus YBR021W, strain FUR4, hits give low values 1.02 | locus YBR023C, strain chs3, hits give low values 1.01 | locus YBR171W, strain sec66, hits give low values 1.01 | locus YBR229C, strain ROT2, hits give low values 0.999 | locus YBR231C, strain swc5, hits give low values 1.03 | locus YBR279W, strain paf1, hits give low values 1.01 | locus YCL011C, strain gbp2, hits give low values 1 | locus YCL016C, strain dcc1, hits give low values 0.991 | locus YCL029C, strain bik1, hits give low values 0.995 | locus YCL061C, strain MRC1, hits give low values 1.01 | locus YCL069W, strain vba3, hits give low values 1.01 | locus YCR088W, strain abp1, hits give low values 1.01 | locus YDL005C, strain med2, hits give low values 1.02 | locus YDL035C, strain GPR1, hits give low values 1.02 | locus YDL040C, strain nat1, hits give low values 1 | locus YDL074C, strain BRE1, hits give low values 1.01 | locus YDL101C, strain DUN1, hits give low values 1.01 | locus YDL134C, strain PPH21, hits give low values 1 | locus YDL185W, strain tfp1, hits give low values 1 | locus YDL192W, strain arf1, hits give low values 1.01 | locus YDR001C, strain nth1, hits give low values 1.01 | locus YDR069C, strain doa4, hits give low values 1.01 | locus YDR101C, strain arx1, hits give low values 1 | locus YDR137W, strain rgp1, hits give low values 1.01 | locus YDR150W, strain NUM1, hits give low values 1.01 | locus YDR159W, strain sac3, hits give low values 1.05 | locus YDR162C, strain NBP2, hits give low values 1.01 | locus YDR195W, strain ref2 0.996 | locus YDR297W, strain sur2, hits give low values 1.03 | locus YDR318W, strain mcm21, hits give low values 1.01 | locus YDR334W, strain swr1, hits give low values 1.01 | locus YDR335W, strain msn5, hits give low values 1.01 | locus YDR388W, hits give low values 0.994 | locus YDR392W, strain spt3, hits give low values 1.02 | locus YDR502C, strain sam2, hits give low values 1.01 | locus YEL003W, strain gim4, hits give low values 1.01 | locus YEL037C, strain rad23, hits give low values 0.994 | locus YEL061C, strain CIN8 (second series), hits give low values 1.01 | locus YEL061C, strain CIN8, hits give low values 1 | locus YER015W, strain faa2, hits give low values 1 | locus YER016W, strain bim1, hits give low values 1 | locus YER110C, hits give low values 0.999 | locus YER111C, strain swi4, hits give low values 0.993 | locus YER155C, strain BEM2 (second series), hits give low values 1.04 | locus YER155C, strain BEM2, hits give low values 1.01 | locus YER167W, strain BCK2, hits give low values 1.03 | locus YFR010W, strain ubp6, hits give low values 1.02 | locus YGL078C, strain dbp3, hits give low values 1 | locus YGL086W, strain mad1, hits give low values 1.01 | locus YGL167C, strain pmr1, hits give low values 1 | locus YGL173C, strain kem1, hits give low values 1.02 | locus YGL227W, strain vid30, hits give low values 1.01 | locus YGL240W, strain doc1, hits give low values 1.04 | locus YGL248W, strain PDE1, hits give low values 1 | locus YGL253W, strain hxk2, hits give low values 1 | locus YGR135W, strain pre9, hits give low values 0.996 | locus YGR252W, strain gcn5, hits give low values 1.02 | locus YHR013C, strain ard1, hits give low values 1.01 | locus YHR027C, strain rpn1, hits give low values 1.01 | locus YHR030C, strain SLT2, hits give low values 1.01 and 1.07 | locus YHR079C, strain IRE1 (second series), hits give low values 1 | locus YHR079C, strain IRE1, hits give low values 1.03 | locus YHR094C, strain hxt1, hits give low values 0.995 | locus YHR129C, strain ARP1, hits give low values 1.01 | locus YHR142W, strain chs7, hits give low values 1 | locus YHR200W, strain rpn10, hits give low values 1 | locus YIL066C, strain RNR3, hits give low values 1.03 | locus YIL073C, strain SPO22, hits give low values 1.02 | locus YIL125W, strain kgd1, hits give low values 1 | locus YIR030C, strain dcg1, hits give low values 1 | locus YJL092W, strain hpr5, hits give low values 1 | locus YJL095W, strain BCK1 (second series), hits give low values 1.01 | locus YJL095W, strain BCK1, hits give low values 1.02 and 1.04 | locus YJL115W, strain asf1, hits give low values 0.993 | locus YJL129C, strain trk1, hits give low values 1 | locus YJL134W, strain LCB3, hits give low values 1.01 | locus YJL154C, strain vps35, hits give low values 1 | locus YJL164C, strain tpk1, hits give low values 0.997 | locus YJL166W, strain qcr8, hits give low values 1.01 | locus YJL168C, strain set2, hits give low values 1 | locus YJL187C, strain SWE1 (second series), hits give low values 1.01 | locus YJL187C, strain SWE1, hits give low values 0.991 | locus YJR043C, strain POL32, hits give low values 1.01
